Compound activity from PubChem.
12-LOX inh – Primary qHTS assay for inhibitors of human arachidonate 12S-lipoxygenase (ALOX12): Round 2; Polyunsaturated fatty acid lipoxygenase ALOX12 (Homo sapiens), P18054; purified 12hLO, xylenol orange hydroperoxide absorbance; Potency, µM (doses to about 108 µM), inactives show at the highest dose activity change, negative = inhibition, actives largely listed as inhibitors; hit rate 1.1% among 580,000; AID 1671190, 2021; note: potency is the fitted concentration of half-maximal effect
Target sequence (P18054 whole entry, looked up): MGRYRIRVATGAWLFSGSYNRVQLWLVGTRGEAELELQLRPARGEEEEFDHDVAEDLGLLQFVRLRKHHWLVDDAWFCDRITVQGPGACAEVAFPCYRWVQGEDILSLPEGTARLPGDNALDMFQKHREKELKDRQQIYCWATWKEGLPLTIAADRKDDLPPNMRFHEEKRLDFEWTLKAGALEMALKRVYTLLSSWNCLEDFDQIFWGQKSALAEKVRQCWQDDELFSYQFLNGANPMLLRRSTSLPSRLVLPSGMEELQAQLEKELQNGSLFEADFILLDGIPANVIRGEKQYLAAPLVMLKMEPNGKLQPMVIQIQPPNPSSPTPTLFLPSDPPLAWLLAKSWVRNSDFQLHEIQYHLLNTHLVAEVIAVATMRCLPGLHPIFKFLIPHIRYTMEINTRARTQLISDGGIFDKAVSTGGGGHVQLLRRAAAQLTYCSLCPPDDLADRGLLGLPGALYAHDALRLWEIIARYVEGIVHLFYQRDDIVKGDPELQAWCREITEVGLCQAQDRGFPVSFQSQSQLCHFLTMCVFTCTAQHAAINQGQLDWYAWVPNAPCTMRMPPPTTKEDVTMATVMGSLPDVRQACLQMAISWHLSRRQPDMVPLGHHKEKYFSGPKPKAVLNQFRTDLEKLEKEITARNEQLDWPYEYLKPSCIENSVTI
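Purified human 12hLO at 150 nM in 25 mM Hepes, 0.01% Triton X-100, pH 7.0, preincubated 15 min at room temperature with compound. Reaction started with 40 uM arachidonic acid, 30 min at room temperature. Hydroperoxide measured by Fe-xylenol orange, 573/405 nm absorbance ratio.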
HT1080NT lethal – qHTS for induction of synthetic lethality in tumor cells producing 2HG: qHTS for the HT-1080-NT fibrosarcoma cell line. hit rate 1.6% among 360,000. Potency, µM (doses to about 46.1 µM), for inactives: top-dose activity, negative = less viability, hits mostly cytotoxic. HT-1080-NT fibrosarcoma viability, CellTiter-Glo ATP luminescence, 48 h. AID 686970, 2013;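 note: NT is the 2HG producing partner of a matched IDH1 knockdown line; potency is the fitted concentration of half-maximal effect; 0% = DMSO-treated cells and -100% = media-only wells without cells; nearly all actives have a fitted effect of over 55% in size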
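HT-1080-NT; 750 cells/well; 5% FBS RPMI; 48 h compound, 37 degrees C; CellTiter-Glo luminescence; curve fitting and curve-class assignment.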
IL-1B inflam inh – qHTS for Inhibitors of Inflammasome Signaling: IL-1-beta AlphaLISA Primary Screen | THP-1 LPS/ATP IL-1B secretion, AlphaLISA, 16 h; hits give low values | activity change, % at 57.5 µM | hit rate 4.7% among 360,000 | AID 743279, 2014; in the data active = activity change below about -50%; inconclusive = mostly about -30% to -49%
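Secreted IL-1B measured by AlphaLISA bead assay after 16 h compound exposure of THP-1 cells; compounds (final up to 57.5 uM) added 1 h before LPS (250 ng/mL) and ATP (1.25 mM) stimulation; lower signal means less secretion.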
TDP1 cell CPT – qHTS for Inhibitors of human tyrosyl-DNA phosphodiesterase 1 (TDP1): qHTS in cells in presence of CPT | chicken DT40 Tdp1-/-;hTDP1 cells + 20 nM CPT, ATP luminescence, 48 h | Potency, µM (doses to about 46.2 µM), without a hit: at the top dose activity change, negative = growth inhibition, most hits filed as inhibitors | hit rate 12% among 420,000; note: potency is the fitted concentration of half-maximal effect; nearly all actives have a fitted effect of over 55% in size
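Chicken DT40 Tdp1-/- cells complemented with human TDP1, 400 cells/well, exposed to compounds plus 20 nM camptothecin for at least 48 h at 37 C; viability read as ATP content by CellTiter-Glo luminescence.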
HT1080 IDH1KD tx – qHTS for induction of synthetic lethality in tumor cells producing 2HG: qHTS for the HT-1080-IDH1KD cell line | Potency, µM (top dose mostly 46.1 µM), inactives show at the top dose activity, negative = toxicity, hits mostly cytotoxic | hit rate 2% among 360,000 | HT-1080 IDH1 knockdown viability, ATP luminescence, 48 h | AID 686971, 2013;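 note: potency is the fitted concentration of half-maximal effect; 0% = DMSO wells and -100% = cell-free medium wells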
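IDH1KD HT-1080 cells, 750/well, RPMI + 5% FBS; compound pinned after 2 h settling; 48 h, 37 °C; CellTiter-Glo luminescence; % activity normalised to DMSO and no-cell wells; curves fitted, classed by r2 and efficacy.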
DT40 TDP1 no CPT – qHTS for Inhibitors of human tyrosyl-DNA phosphodiesterase 1 (TDP1): qHTS in cells in absence of CPT; DT40 Tdp1-/- hTDP1 cells, no CPT, ATP luminescence, 48 h; Potency, µM (highest dose often 46.2 µM), for the others: top-dose activity change, negative = growth inhibition, usual class: inhibitors; hit rate 15% among 420,000; note: potency is the fitted concentration of half-maximal effect; nearly all actives have a fitted effect of over 55% in size
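No-CPT arm: Tdp1-/-;hTDP1 DT40 cells (400/well) plus compounds, incubated ≥48 hr at 37 °C. Readout CellTiter-Glo luminescence.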
* = called active by the depositor; ? = inconclusive; . = not tested or not shown; [ ] = remark or other dose. The full list was thinned out, with hits kept by preference. Unless noted, calls come from the whole dose curve; as a rule, active = well fitted curve in the direction sought with a large enough effect; inconclusive = small, poorly fitted or top-dose-only effect, or another doubt; inactive = no such curve, though single readings can be large; an effect the other way counts as inactive or inconclusive. Unless noted, % is set by controls: 0 for no effect and ±100 for the full control effect.

SMILES	12-LOX inh	HT1080NT lethal	IL-1B inflam inh	TDP1 cell CPT	HT1080 IDH1KD tx	DT40 TDP1 no CPT
COc1ccc2cc(C(=O)NC(C)C(=O)N3CCCC3)c(C)nc2c1 (configuration not stated)	-13%	.	.	.	.	.
Clc1ccc(Cl)c(-c2nn3c(COc4ccccc4)nnc3s2)c1	?	-4%	3	16µM*	0%	?
CCOC(=O)/C=c1\s/c(=C\c2ccc3cc(OC)ccc3c2)c(=O)n1CC(=O)NCc1ccc2c(c1)OCO2	-3%	12%	7	6.5µM*	9%	9.2µM*
CCOc1ccc(N(CC(=O)Nc2cccc(Cl)c2)S(=O)(=O)c2c(C)noc2C)cc1	-5%	?	-17	13µM*	?	12µM*
O=C(CCCCn1c(=O)c2ccccc2n(CC(=O)Nc2ccc(F)cc2F)c1=O)NCc1ccccc1Cl	-18%	.	.	-10%	.	-19%
O=C(NNc1nc(-c2ccc(F)cc2)cs1)c1ccccc1	-15%	?	-6	2.6µM*	?	4.1µM*
O=C(N/N=C/C(Cl)=C/c1ccccc1)c1ccccn1	6%	8%	-57*	?	7%	?
Cc1ccc(C(=O)NC2CCCc3ccccc32)cc1[N+](=O)[O-] (configuration not stated)	-19%	?	-18	?	13µM*	15µM*
Cc1ccc2c(c1)CO[C@@]21O[C@H](CCO)C[C@H](O)[C@H]1O	4%	11%	20	-6%	5%	-8%
Cc1ccc(C)c(S(=O)(=O)N2CCN(C(=O)C3CC3C)CC2)c1 (configuration not stated)	-5%	-1%	-3	-12%	5%	-28%
CC(C)NC(=O)N1CC2(CCN(C(=O)c3ccncc3)CC2)C1	1%[57.4 µM]	.	.	17%	.	-4%
Cc1ccccc1C1=CCN(c2ncc(NC(=O)c3ccc(Cl)cc3)cc2C(=O)O)CC1	41%	.	.	?	.	23µM*
CCOC(=O)N(C)c1c(CC)nc2c(OCc3ccc(F)cc3)cccn12	-15%	-7%	-10	?	6%	?
CN[C@@H](C)C(=O)N[C@H]1CCCC[C@H]2CC[C@@H](C(=O)N[C@@H](c3ccccc3)c3cn(CCCCc4ccc(CCCCn5cc([C@@H](NC(=O)[C@@H]6CC[C@@H]7CCCC[C@H](NC(=O)[C@H](C)NC)C(=O)N76)c6ccccc6)nn5)cc4)nn3)N2C1=O	4%[57.4 µM]	.	.	.	.	.
C=CCN1C(=O)c2ccc(C(=O)OCC(=O)N(CC)c3c(N)n(Cc4ccccc4)c(=O)[nH]c3=O)cc2C1=O	56%	-2%[9.24 µM]	-4	-3%	-2%	25%
O=C(N/N=C/c1cc(Br)cc([N+](=O)[O-])c1O)c1ccc(NC(=O)c2ccc(F)cc2)cc1	?	-1%	69	23µM*	-25%	15µM*
Cc1ccc(-c2nc3ccccn3c2NCc2ccc3c(c2)OCO3)cc1	0%	?	?	21µM*	?	?
Nc1nc(=S)c2ncn(C3OC(CO)CC3O)c2[nH]1 (configuration not stated)	?	-19%	49	-18%	?	12µM*
CNc1nc2c(s1)C(c1ccc(F)c(F)c1)CC(=O)N2 (configuration not stated)	-25%	.	.	.	.	.
Cc1ccc(-c2ccc(SCC(=O)Nc3ccc4c(c3)OCCO4)nn2)cc1	2%	2%	-7	?	4%	?
CCS(=O)(=O)N1CCCC(C(=O)Nc2ccccc2Oc2cccnc2)C1 (configuration not stated)	27%	.	.	.	.	.
O=C(CC1(O)C(=O)Nc2c(C(F)(F)F)cccc21)c1ccco1 (configuration not stated)	6%	.	.	.	.	.
CCCCNC(=S)NC1CCCC1	-15%	4%	6	-19%	17%	-28%
CCCc1nc2ccccc2c(C(=O)OCC(=O)Nc2ccc(S(=O)(=O)N3CCOCC3)cc2)c1CC	-7%	?	-67*	16µM*	10µM*	16µM*
